Laboratory results taken from PubChem BioAssay (NCI).
The panel holds about 83,000 compounds, 20% with a hit somewhere; the sample as a whole holds those more often.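 Cells were grown in 96-well plates and exposed to the test compound at a single concentration for 48 hours; results are reported as percent growth, with values below 10 considered active.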 The source made the active and inactive calls.

Legend:
Assay in all cases: NCI-60 one-dose screen, 48 h (100 = growth as untreated, 0 = no growth, -100 = all killed)
Conditions in all cases: 10 µM unless noted
DU-145 prostate = test system: DU-145 prostate
K-562 leukemia = test system: K-562 leukemia
MALME-3M melanoma = test system: MALME-3M melanoma
MDA-MB-231 breast = test system: MDA-MB-231 breast
RXF 393 renal = test system: RXF 393 renal
SF-268 CNS = test system: SF-268 CNS
SF-295 CNS = test system: SF-295 CNS
SF-539 CNS = test system: SF-539 CNS
UACC-257 melanoma = test system: UACC-257 melanoma
M14 melanoma = test system: M14 melanoma

Measured: growth

C#CCNC(=O)[C@]1(C)CC[C@]2(C)CC[C@@H]3C(=CC[C@H]4[C@@]3(C)CC[C@H]3C(C)(C)C(=O)CC[C@]43C)[C@@H]2C1
inactive: DU-145 prostate 98.8% | K-562 leukemia 63.7% | MALME-3M melanoma 114% | MDA-MB-231 breast 98% | RXF 393 renal 116% | SF-268 CNS 95.7% | SF-295 CNS 107% | SF-539 CNS 102% | UACC-257 melanoma 98.7% | M14 melanoma 95.8%

COc1ccc2c(c1)C(=O)CC(c1ccccc1OC)O2 (stereo not given)
inactive: DU-145 prostate 103% | K-562 leukemia 101% | MALME-3M melanoma 102% | MDA-MB-231 breast 86.8% | RXF 393 renal 106% | SF-268 CNS 96.6% | SF-295 CNS 101% | SF-539 CNS 96.6% | UACC-257 melanoma 101% | M14 melanoma 106%

Cc1cc2nc3c4cc(C=O)ccc4n(CCN(C)C)c3nc2cc1C
active: DU-145 prostate 0.0752% | K-562 leukemia 5.5% | MALME-3M melanoma -3.12%
inactive: MDA-MB-231 breast 24% | RXF 393 renal 19.4% | SF-268 CNS 37.3% | SF-295 CNS 17.1% | SF-539 CNS 21% | UACC-257 melanoma 11.4% | M14 melanoma 15.8%

O=C(Nc1ccccc1C(=O)N/N=C(\c1ccccc1)c1ccccn1)c1ccc(F)cc1
inactive: DU-145 prostate 23.5% | K-562 leukemia 12.8% | MALME-3M melanoma 35.6% | MDA-MB-231 breast 36.6% | RXF 393 renal 37.2% | SF-268 CNS 19.2% | SF-295 CNS 20.9%
active: SF-539 CNS 9.35% | UACC-257 melanoma 2.87% | M14 melanoma -23.3%

CCOC(=O)c1cc(C(=O)c2ccc(Br)cc2)n2ccc(/C=C/c3cc[n+](CC(=O)c4ccc(OC)cc4)cc3)cc12
active: K-562 leukemia 3.23%
inactive: DU-145 prostate 87% | MALME-3M melanoma 97.9% | MDA-MB-231 breast 71.6% | RXF 393 renal 94.4% | SF-268 CNS 110% | SF-295 CNS 103% | SF-539 CNS 102% | UACC-257 melanoma 100% | M14 melanoma 95.9%

S=c1cc(S)c2cc(Br)ccc2[nH]1
inactive: DU-145 prostate 105% | K-562 leukemia 94.9% | MALME-3M melanoma 98.4% | MDA-MB-231 breast 81.5% | RXF 393 renal 111% | SF-268 CNS 99% | SF-295 CNS 100% | SF-539 CNS 97.7% | UACC-257 melanoma 87.1% | M14 melanoma 90%

COc1cc(/C=N/NC(=O)c2cnn3c2NC(c2ccccc2)C3)ccc1Oc1ccccc1 (stereo not given)
inactive: DU-145 prostate 30.2% | K-562 leukemia 16.8% | MALME-3M melanoma 27.4% | MDA-MB-231 breast 44.3% | RXF 393 renal 29.3% | SF-268 CNS 45.2% | UACC-257 melanoma 41.6% | M14 melanoma 18.2%
active: SF-295 CNS 0.968% | SF-539 CNS 9.71%

O=C1c2ccc3c4c(ccc(c24)C(=O)N1CCCNCc1ccccc1)C(=O)N(CCCNCc1ccccc1)C3=O
active: DU-145 prostate -93.6% | K-562 leukemia -47.9% | MALME-3M melanoma -58.5% | MDA-MB-231 breast -8.41% | RXF 393 renal -88.8% | SF-268 CNS -71.4% | SF-295 CNS -39.7% | SF-539 CNS -69.6% | UACC-257 melanoma -95.2% | M14 melanoma -76%

ClC1=C(Br)C(Br)(Br)C(=C(Br)Br)C1(Br)Br
inactive: DU-145 prostate 104% | K-562 leukemia 70.1% | MALME-3M melanoma 94.1% | MDA-MB-231 breast 79.2% | RXF 393 renal 94.3% | SF-268 CNS 108% | SF-295 CNS 115% | SF-539 CNS 100% | UACC-257 melanoma 87.6% | M14 melanoma 81.6%

COc1ccc(N2CCN(c3ccc(NC4=C(Cl)C(=O)c5ncccc5C4=O)cc3)CC2)cc1
inactive: DU-145 prostate 35.3% | MALME-3M melanoma 31% | MDA-MB-231 breast 56.7% | RXF 393 renal 62.6% | SF-268 CNS 40% | SF-295 CNS 81.2% | SF-539 CNS 39.4% | UACC-257 melanoma 35.6% | M14 melanoma 53.6%
active: K-562 leukemia 4.16%

O=C(/C=C/c1ccc(F)cc1)c1ccc(NC(=O)N2CCN(c3cc4c(cc3F)c(=O)c(C(=O)O)cn4C3CC3)CC2)cc1
inactive: DU-145 prostate 103% | K-562 leukemia 91.2% | MALME-3M melanoma 91.3% | MDA-MB-231 breast 89.7% | RXF 393 renal 98.3% | SF-268 CNS 89.9% | SF-295 CNS 98.7% | SF-539 CNS 94.1% | UACC-257 melanoma 97.2% | M14 melanoma 97.8%

Cc1ccc(/C=N/NC(=O)CSc2nc3ccccc3c(=O)n2Cc2ccc(S(N)(=O)=O)cc2)cc1
inactive: DU-145 prostate 105% | K-562 leukemia 63.3% | MALME-3M melanoma 97% | MDA-MB-231 breast 89.7% | RXF 393 renal 86.8% | SF-268 CNS 78.2% | SF-295 CNS 95% | SF-539 CNS 102% | UACC-257 melanoma 96.4% | M14 melanoma 98.1%

COc1ccccc1NS(=O)(=O)c1cccc(C(=O)Nc2ccc(Br)cc2)c1
inactive: DU-145 prostate 52.1% | K-562 leukemia 25.6% | MALME-3M melanoma 32% | MDA-MB-231 breast 50.6% | RXF 393 renal 57.7% | SF-268 CNS 30.9% | SF-295 CNS 27% | SF-539 CNS 64.3% | UACC-257 melanoma 32.9% | M14 melanoma 38.9%

CN1CCN(C(=O)[C@]23CCC(C)(C)C[C@H]2C2=CC[C@@H]4[C@@]5(C)C/C(=C/c6ccncc6)C(=O)C(C)(C)[C@@H]5CC[C@@]4(C)[C@]2(C)CC3)CC1
inactive: DU-145 prostate 68.4% | K-562 leukemia 19% | MALME-3M melanoma 57.7% | MDA-MB-231 breast 64.2% | RXF 393 renal 27.6% | SF-268 CNS 64.4% | SF-295 CNS 67.1% | SF-539 CNS 69.3% | UACC-257 melanoma 57.5% | M14 melanoma 57.4%
